This passage reports Potency, outcome and activity change, negative = inhibition results from PubChem BioAssay (NCATS).

For assay [1], the system named is Zika virus NS2B-NS3 protease (unlinked complex). Briefly: Primary screen GU Rhodamine qHTS for Zika virus inhibitors: Unlinked NS2B-NS3 protease assay (AID 1347159). Note: nearly all actives have a fitted effect of over 60% in size. Note: potency is the fitted concentration of half-maximal effect. An outline of the steps:
(§1)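 Buffer 10 mM Tris-HCl pH 8.0, 0.01% Tween 20. Unlinked protease 25 nM; compound preincubation 15 min, RT, protected from light. Substrate Rhod110, 1.5 microM; ~15% conversion in 15 min.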

Assay [2] in a line: Confirmatory screen GU Rhodamine qHTS for Zika virus inhibitors qHTS (AID 1347157).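 For activity change, negative = inhibition: plate controls were no-inhibitor wells for no effect and no-enzyme wells for full effect.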 Note: nearly all actives have a fitted effect of over 70% in size. Note: potency is the fitted concentration of half-maximal effect. In outline:
as §1
For orientation: In qHTS, concentration-response curves come from the screen itself.

Assay [3] has as its system Zika virus NS2B-NS3 protease (linked construct). Briefly: Primary screen NINDS Rhodamine qHTS for Zika virus inhibitors (AID 1347160). For activity change, negative = inhibition: % is set by controls: 0 for no effect and ±100 for the full control effect. Note: nearly all actives have a fitted effect of over 55% in size. Note: potency is the fitted concentration of half-maximal effect. An outline of the steps:
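Aprotinin served as in-plate control. Conditions: 25 nM linked NS2B-NS3, pH 8.0 Tris buffer, titrated compounds, 15 min preincubation and 15 min reaction with 1.5 microM Rhod110 substrate at room temperature.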

Assay [4] can be described thus: Confirmatory screen NINDS Rhodamine qHTS for Zika virus inhibitors (AID 1347161).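 For activity change, negative = inhibition: purified Zika NS2B-NS3 protease with linked NS2B cofactor domain and Rhodamine110 peptide substrate; series mostly up to about 110 µM; plate controls were no-inhibitor control for no effect and no-enzyme control for full effect.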 Note: nearly all actives have a fitted effect of over 60% in size. Note: potency is the fitted concentration of half-maximal effect. An outline of the steps:
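Kinetic fluorescence (Ex 480 nm, Em 540 nm) over 15 min with 1.5 microM Rhodamine110 peptide and 25 nM linked protease.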

Assay [5] concerns Zika virus NS2B-NS3 protease (linked). Put plainly: 384 well plate NINDS AMC confirmatory qHTS for Zika virus inhibitors (AID 1347163). Note: potency is the fitted concentration of half-maximal effect; nearly all actives have a fitted effect of over 50% in size. An outline of the steps: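 Fluorescence at 355/460 nm was read after 25 minutes of cleavage of 30 microM Ac-VKTGKR-AMC at room temperature, in the dark. Before substrate addition, compounds (up to 1 mM final) sat ~15 minutes with 5, 30 or 60 nM linked protease. Signals were normalized to no-enzyme and no-inhibitor wells.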

The test system of assay [6] is Zika virus NS2B-NS3 protease (linked construct). Briefly: 384 well plate NINDS Rhodamine confirmatory qHTS for Zika virus inhibitors (AID 1347164).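 For activity change, negative = inhibition: top concentration of the series differs between compounds; plate controls were no-inhibitor control for no effect and no-enzyme control for full effect.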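 Note: fluorescence from protease cleavage of Ac-LKRR-rhodamine 110 substrate; nearly all actives have a fitted effect of over 65% in size.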 Note: potency is the fitted concentration of half-maximal effect. In outline: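 Enzyme (final 5/30/60 nM) + cpd (DMSO), ~15 min; add Ac-LKRR-Rd 10 microM final; 25 min RT, dark; FI ex 485/em 538; normalized to no-enzyme, no-inhibitor ctrls; aprotinin intraplate ctrl.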
A short description of assay [7]: Vero cells viability qHTS for Zika virus inhibitors (AID 1347167). Note: % is set by controls: 0 for no effect and ±100 for the full control effect. An outline of the steps: (§2)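 qHTS titration; 24-48 h compound exposure, 37 degrees C/5% CO2; DMEM, 4% FBS; CellTiter Glo ATP luminescence.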
Assay [8] in a line: HepG2 cells viability qHTS for Zika virus inhibitors (AID 1347168). Note: % is set by controls: 0 for no effect and ±100 for the full control effect. In outline: as §2
Assay [9] can be described thus: Tertiary RLuc qRT-PCR qHTS assay for Zika virus inhibitors (AID 1347169). For activity change, negative = inhibition: top concentration of the series differs between compounds; % is set by controls: 0 for no effect and ±100 for the full control effect. Note: nearly all actives have a fitted effect of over 55% in size. Note: potency is the fitted concentration of half-maximal effect. In outline: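 Vero, 1,000 cells/well, o/n 37 C; cpd pinned in DMSO; ZIKV-RLuc Cambodian, MOI 1-2, 48-72 h 37 C; live-cell RLuc substrate, lum read at 1-1.5 h.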
Background: In qPCR the cycle at which signal appears reflects the starting amount.

Assay [10] in a line: ZIKV-mCherry secondary qHTS for Zika virus inhibitors (AID 1347158). Note: top concentration of the series differs between compounds. An outline of the steps: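 Percent infection is the share of Hoechst-identified Vero nuclei with mCherry signal above 450 RFU (3 SD over negative controls). Cells were infected with recombinant ZIKV-mCherry at MOI 1 after compound addition and imaged 48–72 h later.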
Assay [11] concerns Zika virus NS2B-NS3 protease. Briefly: Primary screen GU AMC qHTS for Zika virus inhibitors (AID 1347154).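 Note: 0% = no-inhibitor control and -100% = no-enzyme control; nearly all actives have a fitted effect of over 70% in size.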 An outline of the steps:
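Unlinked Zika NS2B hydrophilic domain–NS3 protease complex at 25 nM in 10 mM Tris-HCl pH 8.0, 0.01% Tween 20, with an AMC peptide substrate. Fluorescence change (340/450 nm) over 15 min at room temperature, normalized to controls, fitted to 4-parameter Hill.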

Molecules are shown by their SMILES. Results filed as inconclusive are left out. Values without a mark were called inactive. The source made the active and inactive calls. Calls come from the whole dose curve; as a rule, active = well fitted curve in the direction sought with a large enough effect; inconclusive = small, poorly fitted or top-dose-only effect, or another doubt; inactive = no such curve, though single readings can be large; an effect the other way counts as inactive or inconclusive.

`CC/C(C)=C/C(=O)OC1C(OC2(C)CCC3C(C4C(C)CCC42)C3(C)C)OC(C)C(O)C1O` (stereo not drawn): the Potency in assay [1] was 14.1 µM (active).

As for `O=C(O)c1cc(N(Cc2ccc(C3CCCCC3)cc2)C(=O)c2ccc(Oc3ccccc3)cc2)ccc1O`, the Potency in assay [2] was 1.75 µM (active); in assay [1], 1.26 µM (active); in assay [3] it was 2.82 µM (active); in [4], 1.97 µM (active); in [5] it was 1.41 µM (active). Moreover, the Potency result in assay [6] was “inactive”. For the same molecule, the call in [7] and in assay [8] was inactive.

Consider `C[C@H]1CO[C@@H]2Cn3cc(C(=O)NCc4ccc(F)cc4F)c(=O)c(O)c3C(=O)N12`, for which the Potency result in [2], in assay [3], in [4] and in assay [9] was “inactive” each time. Besides, the Potency in [1] was 35.5 µM (active).

In the case of `O=C(Nc1cc(C(F)(F)F)cc(C(F)(F)F)c1)c1cnc(Cl)nc1C(F)(F)F`, the Potency in assay [2] is 24.8 µM (active); in assay [1], 15.8 µM (active); in [4], 44.1 µM (active). Further, the Potency entry in assay [3] is “inactive”.

As for `COc1ccc(-c2ccccc2)cc1NS(=O)(=O)c1cc(Cl)cc(Cl)c1O`, the Potency in assay [2] was 1.21 µM (active); in [1], 1.41 µM (active); in assay [3], 1.58 µM (active); in assay [4], 1.71 µM (active); in assay [5] it was 4.47 µM (active); in assay [6] it was 4.47 µM (active). The result in assay [7] and in assay [8] was inactive.

Turning to `CC1=C(C(=O)OC2CCCCC2)C(c2ccc([N+](=O)[O-])cc2)C2=C(CC(C)(C)CC2=O)N1` (stereo not drawn), the Potency entry in assay [2], in [1], in assay [4] and in assay [9] was “inactive” throughout. In [3], the Potency is 31.6 µM (active).

For the molecule `Cc1cc(C)c2c(c1)C(N(Cc1cc(C(F)(F)F)cc(C(F)(F)F)c1)c1nnn(C)n1)CCCN2CC1CCC(C(=O)O)CC1` (stereo not drawn), the Potency in assay [2] is 8.79 µM (active); in assay [1], 3.16 µM (active); in [3], 3.55 µM (active); in [4], 4.94 µM (active); in [9], 16.5 µM (active). In addition, in [10], the Potency entry was “inactive”. In addition, the molecule was called inactive in assay [7] and in [8].

For `COc1cc(C(=O)O)ccc1NC(=O)C1NC(CC(C)(C)C)C(C#N)(c2ccc(Cl)cc2F)C1c1cccc(Cl)c1F` (stereo not drawn), the Potency in assay [2] is 4.41 µM (active); in assay [1], 2.51 µM (active); in assay [4], 4.94 µM (active); in [9] it was 9.3 µM (active). For the same molecule, the Potency entry in [3] is “inactive”.

On to `CN(C)CCCn1cc(C2=C(c3c[nH]c4ccccc34)C(=O)NC2=O)c2ccccc21`, for which the Potency result in [11], in assay [1] and in [3] was “inactive” throughout.

Take `O=C(O)c1ccc(S(=O)(=O)N(Cc2ccc(OC(F)(F)F)cc2)c2ncc(C(F)(F)F)cc2Cl)cc1`: the Potency was 3.93 µM (active) in [2]; 4.47 µM (active) in [1]; 4.47 µM (active) in assay [3]; 3.93 µM (active) in assay [4]; 2.51 µM (active) in [5]; 18.6 µM (active) in assay [9]. The outcome in assay [7] and in assay [8] was inactive.

Take `Cc1cc(OCCCS(C)(=O)=O)cc(C)c1-c1cccc(COc2ccc3c(c2)OCC3CC(=O)O)c1` (stereo not drawn): the Potency in assay [2] is 8.79 µM (active); in [1] it was 12.6 µM (active); in assay [4], 7.84 µM (active). The Potency entry in assay [3] was “inactive”.

On to `O=C(O)c1ccc(N2C(=O)/C(=C/c3ccc(-c4ccc([N+](=O)[O-])cc4)o3)C=C2c2ccccc2)cc1`, for which the Potency in [2] was 1.56 µM (active); in assay [3], 1.78 µM (active); in assay [4] it was 1.75 µM (active); in assay [5], 22.4 µM (active). Also, the Potency entry in assay [10] and in assay [6] was “inactive” in each case. Besides, the call in assay [7] and in [8] was inactive.

On to `COc1ccc2cc(-c3cc(-c4cc(Cl)cc(Cl)c4)nn3C(C)c3ccc(C(=O)NCCC(=O)O)cc3)ccc2c1` (stereo not drawn), for which the results for the Potency in [2], in assay [1] and in assay [4] were 5.55 µM (active), 2.24 µM (active) and 4.94 µM (active), respectively. The Potency entry in assay [3] and in assay [9] was “inactive” throughout.

For the molecule `CC(C)C[C@H](C(=O)O)c1cc(-c2ccc(C(F)(F)F)cc2)cc(-c2ccc(C(F)(F)F)cc2)c1`, the Potency in assay [2] was 3.12 µM (active); in assay [3], 3.55 µM (active); in assay [4], 3.5 µM (active); in assay [9], 9.3 µM (active). For the same molecule, the Potency result in [6] was “inactive”. Moreover, the call in assay [8] was inactive.

`CCc1ccccc1OC[C@@H](O)CN[C@H]1CCCc2ccccc21`: the Potency entry in [11], in [1] and in assay [3] was “inactive” each time.

`CCCCCc1ccc(/C=C/C(=O)Nc2cc(Cl)ccc2C(=O)O)cc1`: the Potency in [2] was 1.75 µM (active); in assay [3] it was 2 µM (active); in [4], 1.75 µM (active); in assay [6], 22.4 µM (active). Also, the molecule was called inactive in [8].

On to `O=S(=O)(Nc1cc(Cl)c(Oc2cnc3ccccc3c2)c(Cl)c1)c1ccc(Cl)cc1Cl`, for which the Potency was 1.75 µM (active) in assay [2]; 1.78 µM (active) in assay [1]; 3.98 µM (active) in [3]; 2.21 µM (active) in assay [4]; 2.51 µM (active) in [6]; 9.3 µM (active) in assay [9]. For the same molecule, the molecule was classed as inactive in [8].

Take `CC(O)(C(=O)O)C1CCC2(C)C1CCC1(C)C2CCC2C3(C)CCC(O)C(C)(COC4OC(CO)C(O)C(O)C4O)C3CCC21C` (stereo not drawn): the Potency in assay [2] was 13.1 µM (active); in [4] it was 13.1 µM (active); in [5] it was 39.8 µM (active); in assay [6] it was 12.6 µM (active). The outcome in assay [7] and in assay [8] was inactive. Further, in [9], the Potency entry was “inactive”.

For the molecule `CC(C)C[C@H](CO)Nc1nc(S[C@@H](C)c2ccccc2)nc2nc(N)sc12`, the Potency in assay [2] was 55.5 µM (active). Also, in assay [1], the Potency result was “inactive”.

In the case of `O=C(Nc1ccc(/C=C/c2ccc(NC(=O)c3cc(S(=O)(=O)O)c4cccnc4c3O)cc2S(=O)(=O)O)c(S(=O)(=O)O)c1)c1cc(S(=O)(=O)O)c2cccnc2c1O`, the Potency in [2] is 2.82 µM (active); in [4] it was 2.51 µM (active); in assay [5], 44.7 µM (active); in assay [6] it was 15.8 µM (active). The Potency entry in [10] was “inactive”. In addition, the activity change, negative = inhibition in assay [9] was 59.5% [at 5.25 µM].
